Compound activity as filed in PubChem BioAssay.
Pf growth 96h – P. falciparum growth inhibition at 96 hour, primary screen for plastid delayed-death inhibitors | P. falciparum luciferase reporter growth, 96 h | Potency, µM (doses to about 28.7 µM), actives largely listed as inhibitors | actives 6.9% (n = 320,000) | AID 504834
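Cell-based qHTS: luciferase-tagged P. falciparum in erythrocytes (2% hematocrit, 0.05% parasitemia final) incubated with compounds for 96 hours, 37 C, 5% CO2; luciferase detection reagent then added and luminescence measured.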
VACV Venus inh – inhibitors of vaccinia virus (Venus reporter). actives 0.46% (n = 330,000). Vaccinia virus Venus reporter expression, fluorescence. AID 720580. Potency, µM (doses to about 36.5 µM), usual class: inhibitors; calls by dose curve; tested in A549 cells; also: nearly all actives have a fitted effect of over 30% in size
VACV mCherry inh – inhibitors of vaccinia virus infection (mCherry reporter signal). Vaccinia virus mCherry reporter infection, fluorescence. Potency, µM (titrated, usually from 36.5 µM), usual class: inhibitors. actives 0.63% (n = 310,000); calls by dose curve; tested in A549 cells; also: nearly all actives have a fitted effect of over 35% in size
Pf growth 48h – inhibits P. falciparum growth in the first generation, 48 h | actives 5.9% (n = 310,000) | P. falciparum luciferase growth in erythrocytes, 48 h | Potency, µM (series often up to 28.7 µM), most hits filed as inhibitors
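Parasite viability was followed by luminescence of a genomically integrated firefly luciferase. Cultures held 0.1% parasitemia at 2% hematocrit (final), incubated under 5% CO2 at 37 C.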
AMA1 RON2 block – AMA1-RON2 (P. falciparum) interaction inhibition | AlphaScreen AMA1-biotinylated RON2 peptide binding | Potency, µM (doses to about 58.2 µM), usual class: inhibitors | actives 0.2% (n = 360,000); also: nearly all actives have a fitted effect of over 45% in size
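AMA1 (3D7) with his tag at 25 nM final met compounds first, then biotinylated RON2 peptide at 25 nM; detection used donor plus acceptor beads, 10 µg/mL apiece, read by AlphaScreen after 30 min at room temperature.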
Of the large screens only hits and unclear results are named; the others gave an inactive call. Shown are actives, neighbours in structure and some others; about 8.7% of the full set was active somewhere. Unless noted, calls follow the shape of the dose curve; as a rule, active = well fitted curve in the direction sought with a large enough effect; inconclusive = small, poorly fitted or top-dose-only effect, or another doubt; inactive = no such curve, though single readings can be large; an effect the other way counts as inactive or inconclusive.

C/C(=N/NC(=O)c1cc(-c2ccccc2)nc2c(Cl)cccc12)c1cccnc1	Pf growth 96h 10µM, Pf growth 48h inconclusive
COc1ccc(Nc2nc(CC(C)=O)ns2)cc1	Pf growth 96h 2.6µM (no result: VACV mCherry inh)
CCOc1ccc(C(=O)N(Cc2nc(-c3cccc(C)c3)no2)C(C)C)cc1	none (no result: Pf growth 96h, Pf growth 48h, AMA1 RON2 block)
O=C(NC1CCCCC1)C1CC(=O)N(c2ccccc2)C1 (stereo not drawn)	Pf growth 96h 3.3µM
Cc1c(C(=O)N(C)c2cccc(Cl)c2)cnn1-c1ccccc1	Pf growth 96h inconclusive, Pf growth 48h 9.3µM (no result: VACV Venus inh, VACV mCherry inh)
COc1ccc(OC)c(C(C)NC(=O)Cn2c(=O)cc(C)c3c(C)nn(-c4ccc(C)cc4)c32)c1 (stereo not drawn)	none (no result: Pf growth 96h, Pf growth 48h, AMA1 RON2 block)
Cc1cc(C)nc(NS(=O)(=O)c2ccc(NC(=O)Cn3c(=O)oc4ccccc43)cc2)n1	Pf growth 96h 6.6µM (no result: Pf growth 48h)
Cc1cc(C)nc(NS(=O)(=O)c2ccc(NC(=S)NC(=O)C(C)(C)C)cc2)n1	none (no result: VACV Venus inh, VACV mCherry inh, Pf growth 48h)
CCC1(c2ccccc2)NC(=O)N(CC(=O)Nc2cc(S(=O)(=O)N3CCCCC3)ccc2OC(C)C)C1=O (stereo not drawn)	Pf growth 96h inconclusive, Pf growth 48h 10µM
COc1ccc(N2CC(C(=O)N[C@@H](C)C(=O)NC3CCCCC3)CC2=O)cc1 (stereo partly drawn)	none
COc1cccc(Nc2nc(CC(C)=O)ns2)c1	Pf growth 96h inconclusive (no result: VACV Venus inh, VACV mCherry inh)
CC12CCC3C(CC=C4CC(O)CCC43C)C1C/C(=C\c1ccccc1F)C2=O (stereo not drawn)	Pf growth 96h 5.9µM, Pf growth 48h inconclusive
C/C(=N\NC(=O)c1cc(-c2ccccc2C)nc2ccccc12)c1cccnc1	Pf growth 96h inconclusive, Pf growth 48h 1.9µM
Cc1cc(C)n(Cc2ccc(Cl)cc2Cl)c(=O)c1S(=O)(=O)c1ccccc1	Pf growth 96h inconclusive, Pf growth 48h 13µM (no result: VACV mCherry inh)
C/C(=N\NC(=O)c1cc(C)nc2ccccc12)c1ccccn1	Pf growth 96h 3.3µM, Pf growth 48h 3.7µM (no result: VACV Venus inh, VACV mCherry inh)
O=c1c2cccnc2n(Cc2ccc(Cl)cc2)c(=O)n1Cc1ccc(F)cc1	none (no result: Pf growth 96h, Pf growth 48h, AMA1 RON2 block)
C/C(=N\NC(=O)c1cc(-c2cccnc2)nc2ccccc12)c1ccc(O)cc1O	Pf growth 96h inconclusive, VACV Venus inh inconclusive, VACV mCherry inh 11µM, Pf growth 48h 9.3µM
Cc1ccc(-c2nc(C)c(CCNC(=O)C(=O)Nc3cc(C)ccc3C)s2)cc1	none (no result: Pf growth 96h, Pf growth 48h, AMA1 RON2 block)
Cc1ccc(C)c(-n2c(-c3ccc(Br)cc3)csc2=NC(=O)c2ccccc2F)c1	Pf growth 96h 0.23µM, Pf growth 48h 0.41µM
COc1ccc(N2CC(C(=O)N[C@@H](CC(C)C)C(=O)NC3CCCCC3)CC2=O)cc1 (stereo partly drawn)	Pf growth 96h 15µM, Pf growth 48h inconclusive
COc1cccc(N2CC(C(=O)NNC(=O)c3ccc(Cl)cc3)CC2=O)c1 (stereo not drawn)	Pf growth 96h 5.9µM
CC(=O)Cc1nsc(Nc2ccc(Cl)cc2)n1	none
CCC1(c2ccccc2)NC(=O)N(CC(=O)Nc2cccc(S(=O)(=O)N3CCCC3)c2)C1=O (stereo not drawn)	Pf growth 48h inconclusive (no result: VACV Venus inh, VACV mCherry inh)
C/C(=N\NC(=O)c1cc(-c2ccccn2)nc2ccccc12)c1cccc([N+](=O)[O-])c1	Pf growth 96h 10µM, Pf growth 48h inconclusive
O=C(c1cc(-c2ccc(O)cc2)on1)N1CCc2ccccc2C1	Pf growth 96h 0.37µM (no result: Pf growth 48h)
CC(C)(C)c1cccc(Cn2nnc3ccccc32)c1O	Pf growth 96h inconclusive, VACV Venus inh inconclusive, VACV mCherry inh inconclusive, Pf growth 48h 9.3µM
Cc1nc2ccccc2nc1CN1CCOc2ccc(C(C)(O)COc3ccccc3)cc2C1 (stereo not drawn)	none (no result: Pf growth 96h, Pf growth 48h, AMA1 RON2 block)
Cc1cc(Cn2nnc3ccccc32)c(O)c(C(C)(C)C)c1	Pf growth 96h inconclusive, VACV Venus inh inconclusive, Pf growth 48h 12µM
Fc1ccc(Nc2ccnc(Nc3ccc(F)cc3)n2)cc1	Pf growth 96h inconclusive, VACV Venus inh 11µM, VACV mCherry inh 10µM, Pf growth 48h 2.3µM
CCOC(=O)c1ccc(NC(=O)CCC(=O)N2Cc3ccccc3Oc3ncccc32)cc1	none (no result: Pf growth 96h, Pf growth 48h, AMA1 RON2 block)
COc1ccc(OC)c(Nc2nc(-c3cccs3)cs2)c1	none (no result: Pf growth 96h)
COc1ccc(C)cc1Nc1nc(-c2c[nH]c3ccccc23)cs1	Pf growth 96h 2.1µM, Pf growth 48h inconclusive
Cc1ccc(N2CC(C(=O)NC3CC3)CC2=O)cc1Cl (stereo not drawn)	none
Nc1ncnc(Nc2ccc(F)cc2)n1	none
Cc1ccc(C)c(N2CCN(c3ncccc3[N+](=O)[O-])CC2)c1	Pf growth 96h inconclusive, Pf growth 48h inconclusive, AMA1 RON2 block inconclusive
Cc1cc(C)nc(NS(=O)(=O)c2ccc(NC(=S)NC(=O)CC(C)C)cc2)n1	VACV Venus inh 11µM, VACV mCherry inh 11µM
C/C(=N\NC(=O)c1cc(-c2cccc(OC(C)C)c2)nc2ccccc12)c1cccnc1	Pf growth 96h 13µM, VACV mCherry inh inconclusive, Pf growth 48h inconclusive
Cc1cccc(N2CCN(CCCNC(=O)c3sc4ncccc4c3-n3cccc3)CC2C)c1 (stereo not drawn)	none (no result: Pf growth 96h, Pf growth 48h, AMA1 RON2 block)
COc1ccc(CCNC(=O)c2c(C)oc3ncn(CC(C)C)c(=O)c23)c(OC)c1	none (no result: Pf growth 96h, Pf growth 48h, AMA1 RON2 block)
Cc1ccc(N2CCN(c3ncccc3[N+](=O)[O-])CC2)c(C)c1	AMA1 RON2 block 13µM
Cn1ccsc1=NC(=O)c1ccccc1F	Pf growth 96h inconclusive
C/C(=N\NC(=O)c1cc(C)nc2ccccc12)c1ccc([N+](=O)[O-])cc1	Pf growth 48h inconclusive
C/C(=N\NC(=O)c1cccc2ccccc12)c1cccnc1	none
CC(CS(=O)(=O)c1ccccc1[N+](=O)[O-])N1CCOCC1 (stereo not drawn)	Pf growth 48h 12µM (no result: VACV Venus inh, VACV mCherry inh)
CC(=O)Cc1nsc(Nc2ccc(F)cc2)n1	Pf growth 96h 10µM
O=C(NC1CC1)C1CC(=O)N(c2cccc(Cl)c2)C1 (stereo not drawn)	Pf growth 96h inconclusive, Pf growth 48h 10µM (no result: VACV Venus inh, VACV mCherry inh)
Cc1ccc(C)c(NC(=O)CN(C)C(=O)c2oc3c(Cl)cccc3c2C)c1	Pf growth 96h 2.9µM, VACV mCherry inh inconclusive, Pf growth 48h 4.1µM
O=C(c1cc(-c2ccccc2O)on1)N1CCc2ccccc2C1	none (no result: Pf growth 48h)
Cc1ccc(N2CC(C(=O)NC3CCCCCC3)CC2=O)cc1 (stereo not drawn)	none (no result: Pf growth 96h, Pf growth 48h)
CCC1(c2ccccc2)NC(=O)N(CC(=O)Nc2cc(S(=O)(=O)N3CCCCCC3)ccc2OC)C1=O (stereo not drawn)	Pf growth 96h 7.4µM, VACV Venus inh inconclusive, Pf growth 48h 9.3µM
CCOC(=O)c1c(N)sc(C(O)(C(F)(F)F)C(F)(F)F)c1-c1ccc(OC)cc1OC	Pf growth 96h inconclusive, Pf growth 48h 12µM
CCOc1ccc(S(=O)(=O)N2CCCCC2)cc1NC(=O)CN1C(=O)NC(CC)(c2ccccc2)C1=O (stereo not drawn)	Pf growth 96h 12µM, Pf growth 48h 4.7µM
Cc1cccc(Cn2nnc3ccccc32)c1O	Pf growth 96h inconclusive, VACV mCherry inh inconclusive, Pf growth 48h inconclusive
CCCc1cc(=O)oc2cc(C)cc(OCC(=O)NCCN3CCOCC3)c12	Pf growth 96h inconclusive (no result: VACV Venus inh, VACV mCherry inh)
